The full data set covers some 7,900 targets. This sample favours those with a hit. About 0.6% of all pairs of compound and target were hits.
What was measured:
Assay in all cases: log2 fold change, soluble protein after heating vs DMSO (PISA); higher = thermal stabilisation; K562 cells, 10 uM, 30 min; active = over 0.2 and 3.5 SD of the protein, either way, in both replicates (recomputed)
[1] = compound: C1=CC=C(C=C1)[C@H](COC2=CC3=C(C=C2)NC(=O)N3)NC(=O)C4=CC=CN(C4=O)CC5=CC(=C(C=C5)F)F
Procedure, shortened: (§1)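 Quantification of soluble protein used TMTpro 16plex LC-MS/MS, with channel sums equalised. Samples were the supernatant after 21,000xg for 90 min of pooled aliquots from K562 cells (2×10^6 cells/mL) treated with 10 μM compound for 30 min, heated for 3 min over 48°C-58°C, and extracted in PBS with 0.5% NP-40 at 4°C. Values, from duplicates, describe thermal stability against control samples on a log2 fold-change scale.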

[2] = compound: CC1=C(SC2=C1C(=N[C@H](C3=NN=C(N32)C)CC(=O)N)C4=CC=C(C=C4)Cl)C
Procedure, shortened: as §1

[3] = compound: CC1=C2C(=CC=C1)N=C(N(C2=O)C3=CC=CC=C3C)CN4C=NC5=C(N=CN=C54)N
Procedure, shortened: as §1

[4] = compound: Cc1sc2c(c1C)C(c1ccc(Cl)cc1)=N[C@@H](CC(=O)OC(C)(C)C)c1nnc(C)n1-2
Procedure, shortened: as §1

[5] = compound: c1ccc([C@@H]2C[C@H]2NC2CCNCC2)cc1
Procedure, shortened: as §1

Measured: log2 fold change

CBR1 (UniProt P16152)
UniProt P16152, sequence (P16152 whole entry, looked up): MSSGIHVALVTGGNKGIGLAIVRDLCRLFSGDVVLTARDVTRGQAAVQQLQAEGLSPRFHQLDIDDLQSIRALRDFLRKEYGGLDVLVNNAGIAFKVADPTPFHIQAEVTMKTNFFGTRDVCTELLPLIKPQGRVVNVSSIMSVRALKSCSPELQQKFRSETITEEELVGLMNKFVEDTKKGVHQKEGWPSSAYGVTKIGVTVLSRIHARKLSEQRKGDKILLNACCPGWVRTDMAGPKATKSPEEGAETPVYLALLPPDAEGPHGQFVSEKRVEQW
inactive: [1] -0.009 | [2] 0.015 | [3] 0.01 | [4] -0.028 | [5] -0.037

CKB (UniProt P12277)
UniProt P12277, sequence (P12277 whole entry, looked up): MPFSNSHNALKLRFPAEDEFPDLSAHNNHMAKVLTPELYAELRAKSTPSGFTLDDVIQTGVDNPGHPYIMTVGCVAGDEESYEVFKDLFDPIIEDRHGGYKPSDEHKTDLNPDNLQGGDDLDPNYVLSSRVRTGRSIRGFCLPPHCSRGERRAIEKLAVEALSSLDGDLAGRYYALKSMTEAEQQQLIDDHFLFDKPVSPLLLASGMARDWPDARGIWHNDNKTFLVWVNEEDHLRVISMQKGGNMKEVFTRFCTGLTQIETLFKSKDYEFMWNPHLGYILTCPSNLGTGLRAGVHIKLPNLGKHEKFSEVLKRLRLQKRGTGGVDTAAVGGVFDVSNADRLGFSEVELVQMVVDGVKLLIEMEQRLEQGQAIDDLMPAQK
inactive: [1] -0.1 | [2] 0.01 | [3] 0.038 | [4] -0.022 | [5] -0.118

CLPTM1L (UniProt G5E9Z2)
inactive: [1] -0.22 | [2] 0.148 | [3] -0.012 | [4] -0.07 | [5] -0.1

CDC123 (UniProt O75794)
UniProt O75794, sequence (O75794 whole entry, looked up): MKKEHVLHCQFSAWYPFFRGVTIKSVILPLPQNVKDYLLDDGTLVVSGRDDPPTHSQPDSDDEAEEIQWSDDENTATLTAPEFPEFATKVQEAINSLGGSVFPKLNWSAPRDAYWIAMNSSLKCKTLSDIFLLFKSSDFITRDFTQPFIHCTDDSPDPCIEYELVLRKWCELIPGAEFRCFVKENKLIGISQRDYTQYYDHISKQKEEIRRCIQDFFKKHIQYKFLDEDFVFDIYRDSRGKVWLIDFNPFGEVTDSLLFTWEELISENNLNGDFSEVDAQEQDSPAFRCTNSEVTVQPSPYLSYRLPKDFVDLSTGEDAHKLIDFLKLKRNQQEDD
inactive: [1] -0.036 | [2] 0 | [3] 0.03 | [4] -0.018 | [5] -0.029

CHD4 isoform 2 (UniProt Q14839)
inactive: [1] -0.065 | [2] 0 | [3] 0.021 | [4] 0.049 | [5] 0.032

CLUH (UniProt O75153)
UniProt O75153, sequence (O75153 whole entry, looked up): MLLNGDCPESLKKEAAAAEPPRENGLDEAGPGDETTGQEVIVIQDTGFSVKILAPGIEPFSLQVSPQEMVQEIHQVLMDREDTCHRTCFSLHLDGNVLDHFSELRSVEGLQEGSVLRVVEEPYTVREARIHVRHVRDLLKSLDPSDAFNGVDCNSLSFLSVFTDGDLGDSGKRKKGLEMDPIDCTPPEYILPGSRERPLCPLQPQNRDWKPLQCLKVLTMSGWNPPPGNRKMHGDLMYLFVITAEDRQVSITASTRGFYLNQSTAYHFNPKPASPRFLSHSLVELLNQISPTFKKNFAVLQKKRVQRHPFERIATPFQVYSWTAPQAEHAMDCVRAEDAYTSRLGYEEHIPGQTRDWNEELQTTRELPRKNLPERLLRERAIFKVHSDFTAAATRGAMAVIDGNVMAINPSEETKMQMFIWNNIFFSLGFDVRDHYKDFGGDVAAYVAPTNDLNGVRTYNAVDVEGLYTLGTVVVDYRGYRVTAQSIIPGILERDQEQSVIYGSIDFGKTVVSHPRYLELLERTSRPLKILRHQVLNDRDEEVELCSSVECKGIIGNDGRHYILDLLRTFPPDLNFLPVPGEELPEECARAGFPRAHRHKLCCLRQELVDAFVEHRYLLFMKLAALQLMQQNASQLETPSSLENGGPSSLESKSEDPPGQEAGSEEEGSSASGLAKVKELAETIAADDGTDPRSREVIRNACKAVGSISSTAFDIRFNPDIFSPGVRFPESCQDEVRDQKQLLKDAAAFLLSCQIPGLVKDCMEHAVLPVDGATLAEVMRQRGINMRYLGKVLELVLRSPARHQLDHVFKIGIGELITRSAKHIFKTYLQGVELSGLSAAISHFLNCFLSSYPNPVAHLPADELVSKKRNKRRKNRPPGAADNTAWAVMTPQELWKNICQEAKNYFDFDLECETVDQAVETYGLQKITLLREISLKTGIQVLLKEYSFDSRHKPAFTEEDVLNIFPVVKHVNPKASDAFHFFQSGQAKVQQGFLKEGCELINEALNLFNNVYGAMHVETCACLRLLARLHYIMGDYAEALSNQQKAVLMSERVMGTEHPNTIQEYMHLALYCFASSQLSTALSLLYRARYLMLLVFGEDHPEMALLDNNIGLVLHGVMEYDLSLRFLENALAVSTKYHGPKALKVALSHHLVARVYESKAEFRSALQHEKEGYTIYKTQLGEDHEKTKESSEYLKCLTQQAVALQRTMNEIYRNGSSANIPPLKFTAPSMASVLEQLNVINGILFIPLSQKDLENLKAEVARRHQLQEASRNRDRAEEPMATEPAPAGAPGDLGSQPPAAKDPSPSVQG
inactive: [1] -0.05 | [2] 0.027 | [3] 0.086 | [4] -0.016 | [5] -0.052

CBS (UniProt P35520)
inactive: [1] -0.029 | [2] 0.07 | [3] 0.016 | [4] -0.014 | [5] -0.026

COPS4 (UniProt Q9BT78)
inactive: [1] 0.04 | [2] 0.023 | [3] 0.016 | [4] -0.01 | [5] -0.011

CFAP36 isoform 2 (UniProt Q96G28)
active: [3] 0.383
inactive: [1] -0.042 | [2] 0.01 | [4] -0.009 | [5] -0.158

COQ9 (UniProt O75208)
inactive: [1] -0.068 | [2] -0.025 | [3] 0.053 | [4] -0.081 | [5] 0.036

CDK13 (UniProt Q14004)
inactive: [1] 0.031 | [2] 0.019 | [3] -0.017 | [4] 0.161 | [5] -0.004

CDK8 (UniProt P49336)
UniProt P49336, sequence (P49336 whole entry, looked up): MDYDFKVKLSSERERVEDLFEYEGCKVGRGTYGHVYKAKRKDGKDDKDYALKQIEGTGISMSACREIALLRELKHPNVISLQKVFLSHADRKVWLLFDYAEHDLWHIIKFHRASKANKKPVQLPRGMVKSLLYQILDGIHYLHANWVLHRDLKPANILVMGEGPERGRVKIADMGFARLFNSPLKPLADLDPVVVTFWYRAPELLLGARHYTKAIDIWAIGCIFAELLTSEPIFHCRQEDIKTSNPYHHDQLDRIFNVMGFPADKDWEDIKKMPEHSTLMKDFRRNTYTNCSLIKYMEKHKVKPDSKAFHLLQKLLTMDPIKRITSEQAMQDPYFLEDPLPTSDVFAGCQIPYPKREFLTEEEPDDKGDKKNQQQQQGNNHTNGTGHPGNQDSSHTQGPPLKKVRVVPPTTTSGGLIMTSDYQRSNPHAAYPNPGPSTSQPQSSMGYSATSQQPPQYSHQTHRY
inactive: [1] 0 | [2] -0.043 | [3] 0.018 | [4] 0.035 | [5] -0.129

CSNK2A1 (UniProt P68400)
inactive: [1] 0.018 | [2] 0.033 | [3] 0.018 | [4] -0.008 | [5] 0.02

CDC42BPA isoform 6 (UniProt Q5VT25)
inactive: [1] -0.101 | [2] -0.039 | [3] 0.083 | [4] 0.031 | [5] 0.069

CHCHD2 (UniProt Q9Y6H1)
UniProt Q9Y6H1, sequence (Q9Y6H1 whole entry, looked up): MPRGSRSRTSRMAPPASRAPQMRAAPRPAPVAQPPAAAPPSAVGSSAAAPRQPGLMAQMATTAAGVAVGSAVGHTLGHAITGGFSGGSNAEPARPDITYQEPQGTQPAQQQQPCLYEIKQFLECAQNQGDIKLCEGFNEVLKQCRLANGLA
inactive: [1] -0.016 | [2] 0.082 | [3] -0.007 | [4] -0.065 | [5] -0.011

CASP2 (UniProt P42575)
UniProt P42575, sequence (P42575 whole entry, looked up): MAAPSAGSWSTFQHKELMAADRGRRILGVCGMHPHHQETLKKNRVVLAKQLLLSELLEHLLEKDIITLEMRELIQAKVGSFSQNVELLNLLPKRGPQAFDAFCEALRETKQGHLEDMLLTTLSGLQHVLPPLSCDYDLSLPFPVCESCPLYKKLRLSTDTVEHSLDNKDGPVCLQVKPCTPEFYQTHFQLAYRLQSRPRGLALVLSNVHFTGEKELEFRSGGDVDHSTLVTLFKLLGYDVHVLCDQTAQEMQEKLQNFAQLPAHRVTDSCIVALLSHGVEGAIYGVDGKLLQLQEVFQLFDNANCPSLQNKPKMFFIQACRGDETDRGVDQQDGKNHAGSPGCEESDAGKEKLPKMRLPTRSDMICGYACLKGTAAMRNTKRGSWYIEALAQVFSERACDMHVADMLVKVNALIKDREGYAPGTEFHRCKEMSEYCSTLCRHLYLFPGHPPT
inactive: [1] -0.039 | [2] 0.016 | [3] 0.027 | [4] -0.01 | [5] -0.039

CPSF1 (UniProt Q10570)
inactive: [1] -0.012 | [2] -0.049 | [3] -0.017 | [4] 0.132 | [5] 0.006

CERS2 (UniProt Q96G23)
UniProt Q96G23, sequence (Q96G23 whole entry, looked up): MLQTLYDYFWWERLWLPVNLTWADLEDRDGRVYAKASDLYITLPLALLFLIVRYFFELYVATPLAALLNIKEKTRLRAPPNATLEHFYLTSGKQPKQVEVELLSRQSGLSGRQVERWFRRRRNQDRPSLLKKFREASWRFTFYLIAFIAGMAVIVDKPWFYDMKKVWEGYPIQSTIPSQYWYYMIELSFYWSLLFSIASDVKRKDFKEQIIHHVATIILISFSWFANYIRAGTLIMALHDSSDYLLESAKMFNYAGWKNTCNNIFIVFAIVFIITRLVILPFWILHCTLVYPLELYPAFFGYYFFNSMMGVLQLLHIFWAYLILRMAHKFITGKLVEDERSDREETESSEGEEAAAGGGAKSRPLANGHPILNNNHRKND
inactive: [1] -0.033 | [2] 0.035 | [3] -0.012 | [4] -0.036 | [5] 0.048

COMMD2 (UniProt Q86X83)
inactive: [1] -0.029 | [2] 0.053 | [3] 0 | [4] -0.199 | [5] 0.04

CDK11B (UniProt P21127)
UniProt P21127, sequence (P21127 whole entry, looked up): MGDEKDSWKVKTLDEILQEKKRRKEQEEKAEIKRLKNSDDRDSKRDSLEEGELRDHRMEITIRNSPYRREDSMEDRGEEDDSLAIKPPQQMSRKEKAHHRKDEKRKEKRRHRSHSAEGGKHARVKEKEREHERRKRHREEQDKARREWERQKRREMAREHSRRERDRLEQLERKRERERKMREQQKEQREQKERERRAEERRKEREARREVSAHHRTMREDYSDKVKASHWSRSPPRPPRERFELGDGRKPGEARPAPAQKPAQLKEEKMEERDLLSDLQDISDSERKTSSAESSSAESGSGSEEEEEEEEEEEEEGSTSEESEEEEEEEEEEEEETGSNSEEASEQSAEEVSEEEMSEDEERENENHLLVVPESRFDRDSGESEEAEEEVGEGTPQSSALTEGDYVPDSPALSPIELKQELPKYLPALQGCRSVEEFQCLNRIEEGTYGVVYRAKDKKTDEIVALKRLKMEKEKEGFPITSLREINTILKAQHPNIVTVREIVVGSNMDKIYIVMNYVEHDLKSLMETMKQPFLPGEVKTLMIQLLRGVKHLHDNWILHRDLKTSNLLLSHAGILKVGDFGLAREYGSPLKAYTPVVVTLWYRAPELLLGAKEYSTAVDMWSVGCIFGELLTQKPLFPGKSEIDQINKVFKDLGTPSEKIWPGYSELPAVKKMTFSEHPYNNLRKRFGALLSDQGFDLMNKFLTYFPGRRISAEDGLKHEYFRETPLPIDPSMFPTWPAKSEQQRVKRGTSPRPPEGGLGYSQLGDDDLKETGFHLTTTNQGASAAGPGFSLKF
inactive: [1] -0.05 | [2] 0.015 | [3] 0.137 | [4] -0.01 | [5] 0.059

CNOT1 (UniProt A5YKK6)
inactive: [1] -0.02 | [2] 0.021 | [3] 0.031 | [4] -0.017 | [5] -0.021

CDK1 (UniProt P06493)
inactive: [1] -0.019 | [2] 0.036 | [3] 0.003 | [4] 0.019 | [5] 0.037

CAVIN1 (UniProt Q6NZI2)
UniProt Q6NZI2, sequence (Q6NZI2 whole entry, looked up): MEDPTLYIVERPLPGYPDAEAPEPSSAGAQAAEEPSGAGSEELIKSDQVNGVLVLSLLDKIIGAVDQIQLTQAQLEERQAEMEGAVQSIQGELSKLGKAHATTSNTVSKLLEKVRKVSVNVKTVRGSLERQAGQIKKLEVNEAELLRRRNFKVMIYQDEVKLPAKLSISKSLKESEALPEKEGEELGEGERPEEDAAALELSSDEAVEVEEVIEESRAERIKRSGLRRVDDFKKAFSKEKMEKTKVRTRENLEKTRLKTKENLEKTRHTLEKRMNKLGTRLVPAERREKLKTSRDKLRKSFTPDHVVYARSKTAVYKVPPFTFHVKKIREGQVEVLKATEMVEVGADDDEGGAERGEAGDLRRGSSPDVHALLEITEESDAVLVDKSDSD
inactive: [1] 0.017 | [2] -0.127 | [3] -0.103 | [4] 0.101 | [5] 0

CDK12 (UniProt Q9NYV4)
inactive: [1] 0.102 | [2] -0.425 | [3] -0.103 | [4] 0.112 | [5] 0.008

CCDC57 (UniProt Q2TAC2)
active: [2] 0.262
inactive: [1] 0.015 | [3] 0.047 | [4] -0.161 | [5] -0.139

Reference: the supplement of paper PMC10849652
